Screens deposited in PubChem by several laboratories.
In the library only some 2.3% were active in any assay of this set; here they are far more common.
aDG glyco up: alpha-DG glycosylation activation; Pro5-aDG cells, alpha-DG glycosylation AlphaScreen (IIH6); 0% Pro5, 100% B10-LARGE cell signal; activation, % at 10 µM; 360,000 tested, 0.22% active; AID 624168;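 active = activation of at least 8% versus controls, or a plate z-score of at least 8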;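 also: Pro5 are CHO cells carrying HIG-tagged alpha-DG that lacks glycosylation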
m-calpain inh: inhibitors of pig calpain II | purified calpain II, fluorogenic peptide substrate, 30 min | inhibition, % at 16 µM | 220,000 tested, 0.37% active | AID 1236;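 active = inhibition above about 50%, limit read from the data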
MIN6 prolif: induces beta-cell replication in MIN6 cells. MIN6 cells proliferation, ATPlite luminescence, 48 h; cells starved in 0.2% serum; 100% = growth in 10% serum. proliferation, % at 10 µM. 330,000 tested, 0.29% active;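 active = compounds whose signal lies at least 3.5 SD above the mean of all wells on their plate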;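 also: 0% = DMSO-treated cells in low-serum medium and 100% = 10% serum control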
H9c2 TAG inh: triacylglycerol accumulation inhibition. H9c2 cells, Nile Red lipid (TAG) fluorescence; cells loaded with 200 µM oleic acid. inhibition, % at 12.5 µM. 230,000 tested, 0.66% active;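 active = pattern-corrected inhibition of lipid staining of at least 50% with the nuclear-stain viability signal not falling by more than 50%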;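 also: 0% = DMSO wells and 100% = triacsin C control wells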
Cardio protect: myocardial damage modulation in H9c2 cells | H9c2 cardiomyocytes, H2O2 injury protection, ATPLite, 2 h | protection from H2O2 cell death, % at 20 µM | 360,000 tested, 0.63% active;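 active = compounds giving at least 50% protection of heart cells from peroxide-induced death in the single-dose screen, raw or plate-pattern-corrected value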;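 also: 0% = DMSO wells with peroxide and 100% = DMSO wells without peroxide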
FAS-TE inh: blocks the thioesterase domain of human fatty acid synthase | 360,000 tested, 0.67% active | AID 602261 | P49327 | recombinant FAS-TE, OMFH fluorogenic substrate, fluorescence endpoint | inhibition, % at 15 µM;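 active = compounds whose normalised, plate-corrected inhibition of enzyme fluorescence in the single-dose primary screen is 50% or more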;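 also: 0% = DMSO with enzyme and 100% = substrate without enzyme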
The depositor's hits bear a star; · = no result given.

SMILES	aDG glyco up	m-calpain inh	MIN6 prolif	H9c2 TAG inh	Cardio protect	FAS-TE inh
O=S1(=O)[C@H]2C[C@@H]3C=C[C@@]2(CN1Cc1cccc(F)c1)O3	0	·	0	9	-3	-6
N#CC1=C(N)Oc2c(ccc3cccnc23)C1c1cccnc1 (centres undefined)	0	16	-5	13	83*	1
CC(C)N=c1scc(-c2cccs2)n1/N=C/c1ccc(O)c(O)c1O	-1	-59	-2	·	50*	11
COc1ccc(-c2nc3c(c(SCC(=O)N4CCOCC4)n2)Cc2c(CO)cnc(C)c2O3)cc1	-1	·	-3	·	77*	-3
COC(=O)c1ccc(N)c(N=CC2=C(O)CC(C)(C)CC2=O)c1	0	-12	0	·	58*	5
Cc1ccc(N(CC(=O)N/N=C/c2ccc(OC3CSC3)cc2)S(=O)(=O)c2ccccc2)cc1	0	15	-2	·	-12	42
COc1ccc2c(c1)OC[C@H]1[C@H]2N2C(=O)c3cc(OC)c(OC)cc3NC(=O)[C@@]2(C)[C@H]1c1ccccc1	1	·	-8	41	1	91*
O=C/C(=C\Nc1ccccn1)c1nc2cc(Cl)ccc2o1	0	-19	-3	3	56*	10
O=C(NCc1ccccc1)c1cc(C2CCCN(C(=O)c3ccc4c(c3)CCO4)C2)on1 (centres undefined)	0	·	·	7	-1	-6
O=C(N/N=C/c1ccccn1)c1ccncc1	0	·	-3	·	19	-4
O=C(CSc1ccc2ccccc2c1)NCCc1ccc(O)c(O)c1	0	-27	-6	15	80*	-2
COc1ccc(N2CCN(C(c3cccs3)C(C)NS(C)(=O)=O)CC2)cc1 (centres undefined)	0	51*	-5	·	0	-4
C[C@H](CO)N1C[C@H](C)[C@@H](CN(C)C)Oc2c(NS(=O)(=O)c3ccc(F)cc3)cccc2C1=O	0	·	1	-1	1	-9
O=C(C#Cc1ccccc1)c1ccccc1	0	·	·	64*	-11	14
Cc1nc2ccccc2c(=O)n1/N=C/c1cc(Br)ccc1O	0	·	2	·	54*	0
O=C(C[C@H]1C/C=C\CC[C@H](Cc2ccc(F)cc2)C(=O)O[C@@H](c2ccccc2)CNC1=O)N[C@H](CO)Cc1ccccc1	0	·	-5	-9	51*	8
CC(=O)c1c(C(C)=O)c(C)n(C(c2ccccc2)c2ccccc2)c1C	0	51*	1	-2	-2	14
N#C/C(=C\c1ccc(O)c(O)c1)C(=O)N1CCCC1	1	1	-1	-8	49	-3
COc1ccc(-c2cc3ccc(OC(C)C(=O)O)cc3oc2=O)cc1 (centres undefined)	0	·	1	11	-2	-6
Cc1nnc(NC(=O)CCn2cnc3ccccc3c2=O)s1	1	-18	1	0	0	-3
CCN(CC)CCNC(=O)CCc1n[nH]c(=O)c2ccccc12	0	-7	0	-7	81*	-6
O=C(Nc1cc(S(=O)(=O)N2CCOCC2)ccc1N1CCCCC1)c1cc(-c2ccccn2)nc2ccccc12	0	-87	-3	13	64*	34
Cc1ccc(NC(=S)N(CCCN2CCCC2)Cc2cccn2Cc2ccc(Cl)cc2)cc1C	1	-27	-6	25	-18	26
CC(C)N1C(=O)/C(=C\c2nc3ccccc3c(=O)[nH]2)c2ccccc21	0	25	·	·	85*	-6
Cc1cc(N2CCN(C(c3ccccc3)c3ccccc3)CC2)n2ncnc2n1	0	-1	-3	-14	22	54*
SMILES	aDG glyco up	m-calpain inh	MIN6 prolif	H9c2 TAG inh	Cardio protect	FAS-TE inh
C=CCc1ccccc1OCC(=O)N/N=C/c1ccc(OC(C)=O)cc1OC(C)=O	1	-31	0	·	73*	5
N#Cc1ccc(C(=O)NC23CC4CC(CC(C4)C2)C3)cc1	0	·	-1	·	2	5
Cc1cnc(-c2nc3ccccc3n2C(C(=O)NC(C)(C)C)c2cc3ccccc3o2)cn1 (centres undefined)	0	·	·	·	·	·
CCOC(=O)CC(N)c1cccc([N+](=O)[O-])c1 (centres undefined)	0	-23	-3	9	-4	-8
COc1cccc(CN(C)C(=O)CSCC(=O)Nc2cccc(C)c2)c1OC	0	·	9	-12	-3	-4
CC(=O)c1ccc2c(c1)N(Cc1ccccc1)C(=O)C(C)S2 (centres undefined)	0	·	·	5	1	1
CC(C)(C)c1ccc(OCCCC(=O)NNC(=O)c2ccccc2O)cc1	0	·	-5	1	52*	16
CCOc1cc(/C=N/NC(N)=O)cc(Br)c1OCC(=O)Nc1cccc2ccccc12	-1	-130	-2	-7	57*	11
COc1ccc(C(=O)Nc2ccc(S(=O)(=O)N3CCCCC3)cc2)cc1	0	19	-2	6	-14	14
NS(=O)(=O)c1cccc(NC(=O)CN2CCC(Cc3ccccc3)CC2)c1	1	78*	-3	-5	-4	-3
O=C(CNC(=O)c1nc[nH]c1C(=O)NCc1ccccc1)OCc1ccccc1	0	·	9	12	103*	19
CS(=O)(=O)c1cc(C(=O)O)cc(NCc2ccccc2)c1Oc1ccccc1	0	·	·	11	6	-7
CCOCCCn1c(=NC(C)=O)c(C#N)cc2c(=O)n3cccc(C)c3nc21	0	-319	0	19	3	25
O=C1[C@@H]2CSCN2C(=O)CN1Cc1c(F)cccc1Cl	0	·	0	·	-2	-1
O=C(NC1CCCC1)C(c1ccco1)N(C(=O)c1ccco1)c1ccccc1 (centres undefined)	0	·	-3	·	3	-1
O=C(NCc1ccncc1)c1ccc(Oc2ccccc2)cc1	1	-12	-2	-10	-16	-2
Cc1c(C(=O)OCC(=O)NC(C)c2ccccc2)oc2ccccc12 (centres undefined)	0	·	0	-15	-3	1
Cc1cc(C)n(CCNC(=O)c2cc(COc3ccc4ncccc4c3)on2)n1	0	-122	-4	-7	-28	-9
Fc1cccc(Cl)c1CSc1ccc(-c2cccnc2)nn1	0	64*	0	-12	0	7
COc1ccc(N2C(=O)CC2(C#N)c2ccc(OCc3ccccc3)cc2)cc1 (centres undefined)	0	26	0	·	5	-13
COc1cccc(N2CCN(C(=O)C3CCCN(c4ncnc5c4nc4n5CCCCC4)C3)CC2)c1 (centres undefined)	0	·	10	·	42	8
CC1=NN(c2ccccc2)C(=O)/C1=C/C=C/c1ccc(N(C)C)cc1	-1	-9	·	66*	-22	-1
